Out of some 320,000 compounds screened, about 2,100 (0.66%) were called active. Inconclusive results (about 53%) are left out. Calls follow the shape of the dose curve; as a rule, active = well fitted inhibition curve with a large enough effect in the signal ratio, with a control signal flat (not every such curve was filed as active); inconclusive = small, poorly fitted or top-dose-only effect, or effect the other way, or a change in a side signal; inactive = flat fitted curve, though single readings scatter; the % refers to the signal ratio. This excerpt belongs to a sample that is enriched for actives.
Experiment: qHTS Assay for Lipid Storage Modulators in Drosophila S3 Cells;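 as to cell number change: cells counted by Cell Tracker Red CMTPX staining in the red channel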
Settings: BODIPY lipid droplet fluorescence, 18-24 h, cells fed with added oleic acid; cell number change: measured here: cell count max response; series mostly up to 46.1 µM
Summary of the method: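 Drosophila S3 cells loaded with oleic acid (400 uM, as added) and compounds at several concentrations; lipid droplets imaged by 488-nm laser-scanning cytometry, 500–530 nm intensity and object ratio to cell channel. Percent activity normalized to 20 uM Triacsin C.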
For `O=C(N1CCCCC1)C12CC3CC(C1)CC(C(=O)N1CCCCC1)(C3)C2`, the Potency was “inactive” and the cell number change was 5%. For `CCCCc1nc(C(N)=O)c2[nH]c(=O)n(-c3ccc(OC)c(OC)c3)c2n1`, the Potency was “inactive”. With `COc1ccc(/C=C2\Cc3ccccc3C2=O)cc1OC` the Potency was “inactive” and the cell number change was -17.4%. For `COc1ccc(NC(=O)C2=CC(c3ccco3)=NS(=O)(=O)N2C)cc1`, the Potency was “inactive” and the cell number change was 15%. For `COc1cc(/C=C/C(=O)NC2CCCCC2)cc(OC)c1OC`, the Potency was “inactive” and the cell number change was 1.65%. In the case of `CNC(=O)C1CC(=O)N(c2ccc(F)c(Cl)c2)C1` (stereo unspecified), the Potency was “inactive” and the cell number change was 9.35%. With `Cc1ccc(NC(=O)Nc2nc3ccc(S(C)(=O)=O)cc3s2)cc1` the Potency was “inactive” and the cell number change was 0.9%. With `CCOc1ccccc1C(=O)N1CCC(n2nnc3cc(C(F)(F)F)ccc32)CC1` the Potency was “inactive”. In the case of `NS(=O)(=O)c1cccc(NS(=O)(=O)c2ccc3ccccc3c2)c1`, the Potency was “inactive” and the cell number change was -9.72%. For `COc1ccc2c(c1)CCc1c(C(=O)NCc3ccc(Cl)cc3)noc1-2`, the Potency was “inactive” and the cell number change was 3.58%. With `COc1ccc(S(=O)(=O)Nc2cccc(-n3cnnn3)c2)cc1` the Potency was “inactive” and the cell number change was -4.25%. For `Cc1ccc(-n2c(SCc3cn4ccsc4n3)nc3ccccc3c2=O)cc1`, the Potency was “inactive” and the cell number change was -7.5%. With `O=C(CN(C(=O)CCC(=O)Nc1nccs1)c1ccccc1F)NCCc1ccccc1` the Potency was “inactive” and the cell number change was 18.7%. With `NC(=O)CCC(=O)N1CCCC(C(=O)c2ccc3c4c(cccc24)CC3)C1` (stereo unspecified) the Potency was “inactive” and the cell number change was 12.7%. For `Cc1cc(Br)ccc1NC(=O)CNC(=O)CSc1ncccn1`, the Potency was “inactive” and the cell number change was -9.9%. In the case of `CCOC(=O)C1=C(Nc2ccccc2)CC(C)(O)C(C(=O)OCC)C1c1ccc(Cl)cc1` (stereo unspecified), the Potency was 1.16 µM (active) and the cell number change was 12.7%. In the case of `COc1cc(/C=N/NC(=O)c2ccc(CN3c4cccc5cccc(c45)S3(=O)=O)cc2)cc(OC)c1O`, the Potency was “inactive” and the cell number change was -26.4%. In the case of `O=C(Nc1nc(-c2cccs2)cs1)C1=COCCO1`, the Potency was “inactive” and the cell number change was -0.427%. For `N/C(=N\S(=O)(=O)c1cccs1)c1ccccc1`, the Potency was “inactive” and the cell number change was 3.91%. With `O=C(NCC(c1ccccc1Cl)N1CCCC1)C1CCN(C(=O)Nc2ccccc2)CC1` (stereo unspecified) the Potency was 6.51 µM (active) and the cell number change was -29.1%. With `CCOc1ccccc1N(CC(=O)NCc1ccco1)C(=O)CCC(=O)Nc1nccs1` the Potency was 2.59 µM (active) and the cell number change was -1.71%. With `COC(=O)COc1nsnc1N1CCOCC1` the Potency was 5.8 µM (active) and the cell number change was 1.29%. In the case of `CC(=O)Nc1cc(NC(C)=O)cc(C(=O)OCC(=O)N2CC(C)OC(C)C2)c1` (stereo unspecified), the Potency was 25.9 µM (active) and the cell number change was -18.5%. For `COc1ccc(CCNC(=O)CCOc2cc(C)ccc2C)cc1OC`, the Potency was “inactive” and the cell number change was -23.2%. For `CCCCN1C[C@H](Cc2ccccc2)[C@@H](CC(=O)NCc2ccc(OC)cc2)C1=O`, the Potency was “inactive” and the cell number change was 2.91%. For `CC(C)c1ccc2[nH]c3nc(SCC(=O)N4CCOCC4)nnc3c2c1`, the Potency was “inactive” and the cell number change was -11.8%. With `COc1ccccc1NC(=O)c1nc(S(=O)(=O)Cc2ccccc2)ncc1Cl` the Potency was “inactive” and the cell number change was -4.72%. In the case of `Cc1cc(NC(C)C)n2c(nc3ccccc32)c1C#N`, the Potency was 16.4 µM (active) and the cell number change was -88.9%. With `O=S(=O)(c1cccs1)N1CCN(S(=O)(=O)c2cccs2)CC1` the Potency was “inactive” and the cell number change was 5.37%. For `CC1CCCCN1S(=O)(=O)c1ccc2c(c1)CCN2C(=O)CCC(=O)O` (stereo unspecified), the Potency was “inactive” and the cell number change was 10%. With `O=C(NCCN1CCOCC1)c1cc2c(=O)n3ccccc3nc2n1Cc1ccccc1` the Potency was “inactive” and the cell number change was 13.8%. In the case of `CC(C)C(C(=O)Nc1ccc2c(c1)OCO2)N1C(=O)c2ccccc2C1=O` (stereo unspecified), the Potency was “inactive” and the cell number change was -19.4%. In the case of `CCOc1ccc(/C=C/c2nc(C#N)c(NCCCN(C)C)o2)cc1`, the Potency was “inactive” and the cell number change was -6.82%. With `COc1ccccc1CN(C)C(=O)CN1C(=O)c2ccccc2C1=O` the Potency was “inactive” and the cell number change was 14.5%. For `Cc1cc(C(=O)Nc2c(C)nn(Cc3ccc(Cl)cc3)c2C)no1`, the Potency was “inactive” and the cell number change was -17.6%. With `O=C(COc1ccc(Br)cc1)N1CCNC1=O` the Potency was “inactive” and the cell number change was -1.77%. In the case of `COc1ccc(NC(=O)/C(C#N)=C/c2cccnc2)c(OC)c1`, the Potency was “inactive” and the cell number change was -14.9%. With `Cc1cc(C)c(Cc2c(C)nc3c(C(=O)NCc4ccco4)cnn3c2C)c(C)c1` the Potency was 6.51 µM (active). For `CCCc1ccc2oc(C(=O)N3CCN(c4cnccn4)CC3)c(C)c2c1`, the Potency was “inactive” and the cell number change was -14.5%. In the case of `COc1cc(/C=C2\SC(=S)N(CCC(=O)Nc3ccccc3O)C2=O)cc(OC)c1OC`, the Potency was “inactive”. In the case of `COc1ccc(S(=O)(=O)Nc2ccccc2C(=O)N2CCOCC2)cc1C`, the Potency was “inactive” and the cell number change was -5.26%. For `CC(C)CCn1c(CN(C)Cc2ccccc2)nc2c1c(=O)n(C)c(=O)n2C`, the Potency was “inactive” and the cell number change was -8.94%. With `CC(=O)NCCC1CCN(C(=O)C2CCC(=O)N(C3CCCC3)C2)CC1` (stereo unspecified) the Potency was “inactive” and the cell number change was 0.283%. In the case of `Cn1c(=O)c(C(=O)NNC(=O)c2ccccc2F)c(O)c2ccccc21`, the Potency was “inactive” and the cell number change was 13%. For `COc1cc(NC(=O)c2cccc([N+](=O)[O-])c2)ccc1NC(=O)c1ccco1`, the Potency was “inactive” and the cell number change was -8.46%.
Potency is read from the fitted curve at half-maximal effect.
